Results reported in paper PMC4336329 (PLoS ONE, 2015).
Among all 310,000 compounds or so, about 14,000 (4.5%) showed an effect of 50% or more. Effects have a minus sign here. This excerpt belongs to a sample that is enriched for strong results.

Biological target: human ether-à-go-go-related gene (hERG) potassium channel (human, UniProt Q12809)
Assay: primary screen, population patch clamp on CHO cells stably expressing hERG; higher = less effect of the substance
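Further: peak tail current of the secondary pulse compared with the same well before compound.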

human ether-à-go-go-related gene (hERG) potassium channel, sequence (Q12809 whole entry, looked up): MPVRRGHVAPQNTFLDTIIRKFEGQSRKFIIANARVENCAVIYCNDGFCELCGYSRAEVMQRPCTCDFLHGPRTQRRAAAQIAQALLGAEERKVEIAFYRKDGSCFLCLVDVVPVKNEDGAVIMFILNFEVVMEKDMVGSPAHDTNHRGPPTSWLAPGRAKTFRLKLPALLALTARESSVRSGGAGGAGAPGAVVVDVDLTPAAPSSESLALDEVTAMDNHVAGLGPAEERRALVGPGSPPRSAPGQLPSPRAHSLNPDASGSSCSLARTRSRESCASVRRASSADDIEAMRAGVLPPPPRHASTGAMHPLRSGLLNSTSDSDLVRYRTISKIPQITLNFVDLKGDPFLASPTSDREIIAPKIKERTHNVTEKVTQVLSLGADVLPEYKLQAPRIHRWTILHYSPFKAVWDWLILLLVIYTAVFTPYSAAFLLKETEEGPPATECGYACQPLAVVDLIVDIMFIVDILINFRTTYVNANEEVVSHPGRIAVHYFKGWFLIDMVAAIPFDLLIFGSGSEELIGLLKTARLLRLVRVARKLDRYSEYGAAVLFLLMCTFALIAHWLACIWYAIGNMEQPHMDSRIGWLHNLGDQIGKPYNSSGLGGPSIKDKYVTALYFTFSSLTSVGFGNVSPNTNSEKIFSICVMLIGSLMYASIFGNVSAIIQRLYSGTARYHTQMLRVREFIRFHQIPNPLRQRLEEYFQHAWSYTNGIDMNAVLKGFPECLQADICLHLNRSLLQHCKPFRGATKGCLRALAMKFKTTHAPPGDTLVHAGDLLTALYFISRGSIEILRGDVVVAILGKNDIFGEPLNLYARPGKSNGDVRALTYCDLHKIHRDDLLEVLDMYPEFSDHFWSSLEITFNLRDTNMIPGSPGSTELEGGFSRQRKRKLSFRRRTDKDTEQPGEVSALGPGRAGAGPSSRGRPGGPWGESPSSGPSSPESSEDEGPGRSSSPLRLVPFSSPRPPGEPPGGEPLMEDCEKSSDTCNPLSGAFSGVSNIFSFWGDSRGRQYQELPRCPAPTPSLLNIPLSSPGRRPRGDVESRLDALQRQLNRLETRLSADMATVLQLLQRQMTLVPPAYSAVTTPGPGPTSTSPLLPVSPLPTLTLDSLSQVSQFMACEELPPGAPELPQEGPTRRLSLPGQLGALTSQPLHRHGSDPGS

Row | SMILES | hERG current change (%, negative = inhibition) at 10uM [%]
1 | CCOc1ccc(S(=O)(=O)N2CCCCC2)cc1NC(=O)Cc1ccsc1 | 2.15
2 | Cc1cccc(NC(=S)N(CCCN(C)C)Cc2cc3cc4c(cc3[nH]c2=O)OCO4)c1 | -52.7
3 | CCOC(=O)C(Cc1ccc(Cl)cc1Cl)c1ccno1 (stereo not drawn) | 14.3
4 | Cc1cc(C)cc(C(=O)NCCn2cc(SCC(=O)N3CCOCC3)c3ccccc32)c1 | -9.88
5 | COc1cc(C(=O)N2CCC(C(=O)Nc3cccc(C(C)=O)c3)CC2)cc(OC)c1OC | -2.12
6 | O=S(=O)(Nc1ccccn1)c1ccc(Br)cc1 | -2.97
7 | CCc1ccccc1NC(=O)CN1CCN(C(=O)CNC(=O)c2ccc(N3CCCC3=O)cc2)CC1 | -3.9
8 | N#CCCn1cc(C(=O)Nc2ccc(F)cc2)c(-c2ccc([N+](=O)[O-])cc2)n1 | -57.1
9 | Cc1nnc(OCc2nc3ccccc3n2C)c2ccccc12 | -27.4
10 | CNCC(O)CN1CCN(c2ccccc2OC)CC1.Cl (stereo not drawn) | 12.7
11 | CCCCN(C)CCCNC(=O)CN1N=C(c2ccc(Cl)cc2)CCC1=O | -56.7
12 | CC(C)CC(=O)Nc1ccccc1N1CCN(C(=O)c2ccccc2)CC1 | -17.7
13 | COc1ccc(CNC(=O)C(=O)NCC2OCCN2S(=O)(=O)c2ccc(F)cc2)cc1 (stereo not drawn) | -3.41
14 | O=C(Nc1ccc(F)cc1F)NC1CCN(S(=O)(=O)c2ccc(F)cc2)CC1 | 9.78
15 | COc1ccccc1C(C#N)N1N=C(C)CC1c1ccccc1 (stereo not drawn) | 1.69
16 | Fc1ccc(CN2CCN(C(c3ccccc3)c3ccccc3)CC2)cc1.O=C(O)C(=O)O | 15
17 | CCN1CCN(CCC(=O)Nc2cccc(C)c2)CC1.Cl | 0.741
18 | O=C(N/N=C/c1cccc([N+](=O)[O-])c1)C1CC(=O)N(c2ccc(F)cc2)C1 (stereo not drawn) | -65.8
19 | COc1ccc(-c2nc3n(n2)C(c2ccncc2)C(C(N)=O)=C(C)N3)cc1 (stereo not drawn) | 0.391
20 | O=C(O)C(=O)O.c1ccc(OCCOCCN2CCN(C(c3ccccc3)c3ccccc3)CC2)cc1 | -72.7
21 | CCc1ccc(CNC(=O)C2CCC(=O)N(CCc3ccc(Cl)cc3)C2)nc1 (stereo not drawn) | -67
22 | CC(=O)Nc1scc(-c2ccccc2)[n+]1-c1ccc(C)cc1.[Br-] | 1.06

Row | SMILES | hERG current change (%, negative = inhibition) at 10uM [%]
23 | OC(CNCCNc1ncccc1C(F)(F)F)Cn1ccc2ccccc21 (stereo not drawn) | -45.3
24 | N=C1c2ccccc2CN1c1ccc(S(=O)(=O)N2CCCCC2)cc1 | -62.5
25 | Cc1cccc(OCC(O)CN2CCc3ccccc3C2)c1.Cl (stereo not drawn) | -38
26 | COC(=O)c1[nH]c2ccc(C)cc2c1NC(=O)CN1CCN(c2ccc(F)cc2)CC1 | -1.02
27 | O=c1oc2ccc(C#CC3(O)CCCCC3)cc2cc1-n1cc(C2(O)CCCCC2)nn1 | 24.7
28 | C=CCNc1oc(-c2cccs2)nc1S(=O)(=O)c1ccccc1 | -24.7
29 | Fc1ccc(-c2nnc(Cc3ccc(Cl)cc3)o2)cc1 | -16.7
30 | O=C1CN(C(=O)c2cc3ccccc3oc2=O)C(c2ccccc2)c2cc(F)ccc2N1 (stereo not drawn) | -33.9
31 | COc1cccc(CNC(=O)C2CCN(c3ncnc4c3nc3n4CCCCC3)CC2)c1 | 16.7
32 | COc1ccc(CN2CCN(Cc3ccc4ccccc4c3)CC2)cc1OC.O=C(O)C(=O)O | -67
33 | O=c1[nH]c(O)c(N=Nc2ccc3c(c2)OCCO3)c(=O)[nH]1 | 14.2
34 | O=C(Nc1ccccc1)Nc1nc(-c2ccc(F)c(F)c2)cs1 | 16.3
35 | CC(=O)c1ccc(OCC(O)COc2ccc(C(C)=O)cc2)cc1 | -11.3
36 | COc1ccc(C(=O)NC2CCN(CC(=O)NC3CCCCC3)CC2)cc1 | -17.3
37 | Cc1cc2c(cc1S(=O)(=O)CCC(=O)N(C)Cc1ccccc1)OCC(=O)N2 | -35
38 | Cc1ccccc1NS(=O)(=O)c1ccc(C(=O)NCCCN2CCOCC2)cc1 | 9.08
39 | Cc1c(CCOC(=O)c2ccccc2)sc[n+]1CC(=O)c1ccc(Br)cc1.[Br-] | -77
40 | C#Cc1cccc(-n2nnc(C(C)=O)c2C)c1 | 15.5
41 | COC(=O)c1ccc(CNCC(O)COc2ccc(-c3ccccc3)cc2)cc1 (stereo not drawn) | 13.1
42 | CCCCN(C(=O)CCC(=O)Nc1cc(C)on1)C(C(=O)NC(C)(C)CC)c1cccc(OC)c1OC (stereo not drawn) | 1.4
43 | O=C(Nc1ccc2c(c1)OCO2)c1cccc(S(=O)(=O)N2CCCC2)c1 | -15.9
44 | COc1ccccc1N1CC(C(=O)OCc2nc(N)nc(Nc3ccccc3)n2)CC1=O (stereo not drawn) | -15.8

Row | SMILES | hERG current change (%, negative = inhibition) at 10uM [%]
45 | CC(C)OCCCNC(=O)c1cc(-c2cccnc2)nc2ccccc12 | -21.4
46 | COc1cccc(OCC(O)CN2CCN(C(c3ccccc3)c3ccccc3)CC2)c1.Cl (stereo not drawn) | -43.6
47 | CC(C)(C)c1ccc(C(=O)NNC(=S)NCC2CCCO2)cc1 (stereo not drawn) | 14.4
48 | O=C(O)c1cc(-c2cccs2)[nH]n1 | 15.5
49 | COc1ccc(N(C(=O)CNC(=O)c2cccs2)C(C(=O)NCC2CCCO2)c2ccccc2)cc1OC (stereo not drawn) | 4.94
50 | CCc1nn(CC(=O)NCCCc2ccccc2)c(=O)c2cc3cc(F)ccc3n12 | 1.58
51 | O=C(CSc1ncnc2scc(-c3ccccc3)c12)N1CCN(Cc2ccc3c(c2)OCO3)CC1 | -35.7
52 | Nc1cc(N)nc(SCC(=O)N2CCN(C(=O)c3ccco3)CC2)n1 | 0.783
53 | O=C(NC(=O)N1CCN(c2ccc([N+](=O)[O-])cn2)CC1)c1ccccc1F | -24.5
54 | CC1(C)Cc2c(C#N)c(NCCN3CCOCC3)nc(-c3ccccc3)c2CO1 | -17.1
55 | CC(C)Cc1nc2oc3c(NCC4CCCO4)ncnc3c2c2c1CCC2 (stereo not drawn) | -35.8
56 | CC1CCN(S(=O)(=O)c2ccc3ncn(CC(=O)N4CCN(C)CC4)c(=O)c3c2)CC1 | -16.3
57 | CC(C)(C)S(=O)(=O)/C(C#N)=N/Nc1ccc(C#N)cc1 | 22.1
58 | COc1cc(OC)cc(OC(=O)c2cccc(S(=O)(=O)N3CCN(C)CC3)c2)c1 | -14.1
59 | COc1ccc(C(=O)Nc2ccc3c(c2)nc2n3CCSC2)cc1 | -24.7
60 | O=C(COc1ccccc1-c1ccccc1)N/N=C/c1cccnc1 | -52.8
61 | O=C(O)CCCCCN1C(=O)C(O)=C(C(=O)/C=C/c2ccccc2)C1c1ccc2c(c1)OCO2 (stereo not drawn) | 1.89
62 | Cc1ccc(N2C(=O)NC(=O)/C(=C\c3ccoc3)C2=O)cc1 | 22
63 | N#C/C(=C/c1ccc2c(c1)OCO2)C(=O)Nc1ccc(O)cc1 | -0.516
64 | COc1ccc(-n2cnnc2SCC(=O)c2cc(C)n(Cc3cccs3)c2C)cc1 | -73.5
65 | O=C(NCC(c1cccs1)N1CCOCC1)c1cc(-c2ccccn2)nc2ccccc12 (stereo not drawn) | -23
66 | COc1ccc(CN2C=C3C(=O)C(C)(OC(=O)C4CCCC4)C(=O)C=C3C=C2c2ccsc2)cc1 (stereo not drawn) | -64.4

Row | SMILES | hERG current change (%, negative = inhibition) at 10uM [%]
67 | CCOC(=O)N1CCN(S(=O)(=O)c2ccc(C)c(C(=O)NC3CCCCC3)c2)CC1 | 1.42
68 | COc1ccc(C(=O)Oc2cc(N)n(S(=O)(=O)c3ccccc3)n2)cc1 | -7.73
69 | CCNc1nc(NCC)nc(OCCOC(=O)Nc2ccccc2)n1 | -0.811
70 | O=C(O)c1cccc(CSc2nnc(Cc3ccccc3)o2)c1 | -5.18
71 | O=C(O)c1cc(-c2ccccc2)nc(-c2ccccc2)c1 | 22.5
72 | COc1ccc(-n2c(C)c(C)c3c(NCCN(C)C)ncnc32)cc1 | -32.4
73 | Cc1ccc(C(=O)OCCc2sc[n+](Cc3ccccc3)c2C)cc1.[Cl-] | -70.1
74 | CC(=O)Nc1cc(C(=O)N(C)Cc2ccco2)ccc1Sc1ccc(Cl)cc1 | -66.7
75 | Cc1ccc(NC(=O)CN2CCc3ccccc3C2)cc1 | -30.3
76 | COc1cc(C(=O)NC(=S)NNC(=O)c2ccc3c(c2)OCO3)cc(OC)c1OC | 8.08
77 | O=C(O)CCC1(c2ccccc2)NC(=O)NC1=O (stereo not drawn) | 2.53
78 | COc1cccc(CN2CCC(n3nccc3NC(=O)CCOc3ccccc3)CC2)c1 | -62
79 | CC(=O)c1ccc(NC(=O)/C(=C\c2ccco2)NC(=O)c2ccco2)cc1 | -15.9
80 | Cl.O=C(CCN1CCCC1)Nc1ccccc1 | 4.69
81 | Cc1ccc(N2CC(C(=O)N3CCC(C(=O)NC(C)(C)C)CC3)CC2=O)cc1 (stereo not drawn) | 20.2
82 | CCOC(=O)C1=C(COC(=O)C2CC(=O)N(c3ccc(C)cc3)C2)NC(=O)NC1C (stereo not drawn) | -7.55
83 | CC(=O)NC(Cc1ccc(F)c(F)c1)C(=O)NC1CCN(c2c(Cc3ccccc3)c(C)nc3ncnn23)CC1 (stereo not drawn) | -58.7
84 | c1ccc2c(c1)Sc1ccccc1-n1cnnc1-2 | -20.3
85 | CCN(CC)S(=O)(=O)c1ccc(N2CCN(C)CC2)c(NC(=O)COc2ccc(F)cc2Cl)c1 | -59
86 | CN(C)CCN(CC1CCCN(Cc2ccccc2F)C1)C(=O)c1ccc(F)cc1 (stereo not drawn) | 3.46
87 | CSCCNC(=O)c1ccc(OC2CCN(CCc3ccccc3)CC2)cc1 | -64.6
